The values that follow come from PubChem BioAssay (NCI).

About 83,000 compounds went through this panel and 20% of them were active in at least one assay; those are over-represented in the sample as a whole.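 Percent growth is the endpoint: 0 to 100 indicates growth inhibition (40 means 60% inhibition), 0 means no net growth, and negative values indicate cell death.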 Values without a mark were called inactive. Active and inactive are the calls of the source. How the source made its calls: active means growth percent below 10; inactive means the rest.

Holding throughout (assay): NCI-60 one-dose screen, 48 h (100 = growth as untreated, 0 = no growth, -100 = all killed)
Common to all, as to settings: 10 µM unless noted

Experiment [1] deals with T-47D breast.
Experiment [2] relates to BT-549 breast.
For experiment [3], the system named is MDA-MB-435 melanoma.
The subject of experiment [4] is SW-620 colon.
For experiment [5], the system named is MCF7 breast.
Experiment [6] deals with HCT-116 colon.
Experiment [7] deals with HCC-2998 colon.
Experiment [8] deals with KM12 colon.

For `COc1ccc(Nc2nc(N)nc3c(=O)[nH]ccc23)cc1`, the growth in experiment [1] was 96.6%; in experiment [2], 102%; in experiment [3], 113%; in experiment [4] it was 99.5%; in experiment [5], 79.7%; in experiment [6], 83.7%. Besides, the figures for the growth in experiment [7] and in experiment [8] were 107% and 104%, respectively.
Take `CC(C)(C)OC[C@@H]1N=C(c2ccc(Br)cc2)Nc2nc3ccccn3c2C1=O`: the growth in experiment [1] is 61.9%; in experiment [2], 72.5%; in experiment [3], -13.8% (active); in experiment [4], 40.3%; in experiment [5] it was 27.8%; in experiment [6], 43.7%. Moreover, in experiment [7], the growth was 90.9%.
Take `O=C(N/N=C/c1ccc([N+](=O)[O-])o1)c1ccc(O)cc1`: the growth in experiment [1] is 44.2%; in experiment [2], 59.4%; in experiment [3] it was -79.5% (active); in experiment [4], 18.2%; in experiment [5] it was 26.1%; in experiment [6] it was 11.4%. The values for the growth in experiment [7] and in experiment [8] were 62.9% and 33%, respectively.
Take `O=C(CCl)Nc1cc(O)c2c(c1)C(=O)c1cccc(O)c1C2=O`: the growth in experiment [1] was -76.4% (active); in experiment [2] it was -48.4% (active); in experiment [3], 13.5%; in experiment [4], -73.8% (active); in experiment [5] it was -49.6% (active); in experiment [6], -33.9% (active). Also, the growth in experiment [7] is -42.3% (active); in experiment [8], -45.8% (active).
Consider `COC(=O)c1ccc2c(c1)nc(-c1cc3ccccc3[nH]c1=O)n2-c1cc(C(C)(C)C)[nH]n1`, for which the growth in experiment [1] is 59.3%; in experiment [2] it was 54.6%; in experiment [3], 46.4%; in experiment [4] it was 61.8%; in experiment [5] it was 58.1%; in experiment [6], 51.1%. The growth was -10.1% (active) in experiment [7] and 44.3% in experiment [8].
Regarding `CC(SC(C)C(=O)N/N=C/c1cccc(Cl)c1)C(=O)N/N=C\c1cccc(Cl)c1` (stereo not given), the growth in experiment [1] was 87.8%; in experiment [2], 102%; in experiment [3], 72.8%; in experiment [4] it was 27.7%; in experiment [5] it was 49.1%; in experiment [6] it was 2.39% (active). In addition, the growth in experiment [7] is 96.5%; in experiment [8], 71.7%.
`O=C1OCC2=C1C(c1ccccc1)c1cc3c(cc1N2CCO)OCO3` (stereo not given): the growth in experiment [1] was 1.16% (active); in experiment [2], 43.9%; in experiment [3], 2.96% (active); in experiment [4], 23.6%; in experiment [5] it was -11.1% (active); in experiment [6], 7.22% (active). Further, the growth in experiment [7] is 24.5%; in experiment [8], 23.3%.
In the case of `COc1ccc(C2NC(=O)c3cc4c(cc3N2)OCO4)cc1` (stereo not given), the growth in experiment [1] is 65.5%; in experiment [2], 59.1%; in experiment [3], -41.6% (active); in experiment [4], 24.1%; in experiment [5], 18.2%; in experiment [6], 14.1%. Moreover, the growth in experiment [7] was 9.52% (active); in experiment [8], 9.55% (active).
For the molecule `Cc1nn(-c2cccc(Cl)c2)c(C)c1N=Nc1ccc(Br)cc1`, the growth in experiment [1] was 80.5%; in experiment [2], 97.6%; in experiment [3] it was 99.8%; in experiment [4] it was 103%; in experiment [5], 89.4%; in experiment [6] it was 89.5%. Further, in experiment [7], the growth was 100%.
Regarding `COc1cccc(-c2nc3sccn3c2-c2ccnc(NCCN3CCCNS3(=O)=O)n2)c1`, the growth is 95.3% in experiment [1]; 113% in experiment [2]; 54.1% in experiment [3]; 127% in experiment [4]; 100% in experiment [5]; 74.6% in experiment [6]. The growth in experiment [7] is 118%; in experiment [8], 103%.
Consider `Nc1c(C(=O)Nc2ccccc2)sc2nc3c(cc12)C(=O)CCC3`, for which the growth in experiment [1] was 47.1%; in experiment [2], 65.7%; in experiment [3] it was -5.95% (active); in experiment [4], 27.2%; in experiment [5], 19.6%; in experiment [6], 23.6%. Moreover, the growth in experiment [7] is 21.9%; in experiment [8], 19.9%.
As to `CCOC(=O)c1cnc(SCC)nc1SC#N`, the growth in experiment [1] is 80.8%; in experiment [2], 115%; in experiment [3] it was 77.5%; in experiment [4], 60%; in experiment [5] it was 87.7%; in experiment [6], 64.2%. Further, the growth in experiment [7] is 108%; in experiment [8], 101%.
As for `ClCc1c(Cl)c(Cl)c(Cl)c(CCl)c1Cl`, the growth in experiment [1] is -71.5% (active); in experiment [2], 87.5%; in experiment [3], 52.2%; in experiment [4], -82.2% (active); in experiment [5] it was -4.94% (active); in experiment [6], -76.8% (active). Besides, the growth in experiment [7] was 88.6%; in experiment [8] it was 24.8%.
Regarding `O=C1/C(=C/c2cc(F)cc(F)c2)Cc2cc(F)cc(F)c21`, the growth is 107% in experiment [1]; 96.5% in experiment [2]; 94.8% in experiment [3]; 99.2% in experiment [4]; 56.7% in experiment [5]; 79.8% in experiment [6]. Further, the growth in experiment [7] is 105%.
With `COc1cc([N+](=O)[O-])cc(OC)c1OC`, the growth is 112% in experiment [1]; 108% in experiment [2]; 117% in experiment [3]; 105% in experiment [4]; 96.5% in experiment [5]; 113% in experiment [6]. Besides, the growth in experiment [7] is 107%; in experiment [8] it was 108%.
In the case of `CC(C)(C)c1nn(-c2ccccc2)c2c1C(=O)CSC(c1ccc3c(c1)OCO3)N2` (stereo not given), the growth in experiment [1] is 84.4%; in experiment [2] it was 112%; in experiment [3] it was 99.6%; in experiment [4], 108%; in experiment [5], 90.3%; in experiment [6], 85.6%. Besides, the growth in experiment [7] is 105%; in experiment [8], 101%.
